Records with an inconclusive call do not appear. The source made the active and inactive calls. Unless noted, the call rests on the fitted dose curve; in most records, active means well fitted curve in the direction sought with a large enough effect in the repeat runs; inconclusive means weak or mixed curves; inactive means no such curve, though single readings can be large; an effect the other way counts as inactive or inconclusive.
Legend:
[1] = biological target: Nuclear receptor subfamily 1 group I member 3 (Homo sapiens) (UniProt Q14994); test: qHTS assay to identify small molecule agonists of the constitutive androstane receptor (CAR) signaling pathway (AID 1224839);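 further: HepG2 cells stably carrying human CAR and a CYP2B6 luciferase reporter; series mostly up to about 92 µM; nearly all actives have a fitted effect of over 15% in size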
Procedure, shortened: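 Compounds tested at 15 concentrations on HepG2 cells stably harbouring hCAR and CYP2B6-2.2kb reporter constructs, co-treated with PK11195 (0.75 uM final), 24 h at 37 C; luminescent reporter signal quantified.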

[2] = qHTS assay to identify small molecule antagonists of the estrogen related receptor signaling pathway with the pleiotropic PPARgamma coactivator (PGC) from Tox21 10K library - cell viability counter screen (AID 1224840; active means well fitted cell-killing curve with a large enough effect in the repeat runs, not every such curve was filed as active; further: nearly all actives have a fitted effect of over 40% in size)
Procedure, shortened: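 Viability counter screen, PGC/ERR cells: 17.5 h compound exposure at 37 C, CellTiter-Fluor fluorescence endpoint.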

[3] = biological target: Thyrotropin receptor (Homo sapiens) (UniProt P16473); test: qHTS assay to identify small molecule agonists of the thyroid stimulating hormone receptor (TSHR) signaling pathway (AID 1224843; calls by dose curve; further: nearly all actives have a fitted effect of over 45% in size)
Procedure, shortened: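 A cell-based cAMP HTRF format was run in TSHR-transfected HEK293 cells, 800 per well. Treatment: 30 min, room temperature. Detection: 1 h with labelled cAMP and anti-cAMP cryptate. Concentration-response over 15 points, three replicates.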

[4] = qHTS assay to identify small molecule agonists of the hypoxia (HIF-1) signaling pathway - cell viability counter screen (AID 1224844; calls by dose curve; further: nearly all actives have a fitted effect of over 50% in size)
Procedure, shortened: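 Same wells as the HIF-1 reporter screen; ME-180 cells carrying HRE-bla, 17 hr treatment at 37C; CellTiter-Glo luminescence read after 30 min at room temperature.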

[5] = qHTS assay to identify small molecule agonists of H2AX (AID 1224845; active means well fitted activation curve with a large enough effect in the signal ratio in the repeat runs, not every such curve was filed as active; the % refers to the signal ratio)
Procedure, shortened: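 Phospho-H2AX Ser139 measured by HTRF (ex 320 nm; em 665 and 620 nm) after 24 hr antibody incubation. Compounds, 15 concentrations, 0.76% DMSO, were applied to CHO-K1 cells for 3hr at 37C before lysis.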

[6] = qHTS assay to identify small molecule agonists of the hypoxia (HIF-1) signaling pathway (AID 1224846; active means well fitted activation curve with a large enough effect in the signal ratio in the repeat runs, not every such curve was filed as active; the % refers to the signal ratio)
Procedure, shortened: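 In ME-180 cells bearing an HRE-bla construct, 17 h treatment with DMSO-dissolved compounds at 37C was followed by CCF4-AM loading to quantify reporter induction.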

[7] = qHTS assay to identify small molecule agonists of H2AX - cell viability counter screen (AID 1224847; calls by dose curve; further: top concentration of the series differs between compounds; nearly all actives have a fitted effect of over 30% in size)
Procedure, shortened: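 Compounds tested at 15 concentrations were incubated 3 hr at 37C with wild-type CHO-K1 cells; cellular ATP-based luminescence (CellTiter-Glo) indicated viability.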

[8] = qHTS RealTime-Glo MT Cell Viability Assay in HepG2 cells - 24 hour (AID 1224867); further: nearly all actives have a fitted effect of over 50% in size
Procedure, shortened: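 Compound treatment began 5 h after plating HepG2 cells (600/well) with NanoLuc luciferase and prosubstrate. Plates stayed at 37 C for 40 h; luminescence was captured at six time points, 0 h through 40 h.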

[9] = qHTS RealTime-Glo MT Cell Viability Assay in HEK293 cells - 32 hour (AID 1224868); further: top concentration of the series differs between compounds; nearly all actives have a fitted effect of over 50% in size
Procedure, shortened: (§1)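 Quantitative high-throughput screen of the Tox21 10K library in HEK293: cells and RealTime-Glo reagents plated together, compound added at 5 h, luminescence monitored through 40 h at 37 C.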

[10] = A CellTox Green Cytotoxicity Assay to monitor cytotoxicity in HEK293 cells - 0 hour (AID 1224869); further: nearly all actives have a fitted effect of over 50% in size; further: potency means the concentration at half of the fitted maximal effect
Procedure, shortened: (§2)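 Homogeneous no-lysis format: HEK293 cell suspension mixed with CellTox Green reagent, seeded, incubated 5 h at 37 C/5% CO2, then dosed by pintool with compound in DMSO.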

[11] = qHTS RealTime-Glo MT Cell Viability Assay in HepG2 cells - 40 hour (AID 1224870); further: nearly all actives have a fitted effect of over 50% in size
Procedure, shortened: (§3)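 Real-time viability: cells seeded at 600 per well together with NanoLuc and cell-permeant prosubstrate, compounds added after 5 h incubation. Luminescence tracked at 0, 8, 16, 24, 32 and 40 h of exposure.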

[12] = A CellTox Green Cytotoxicity Assay to monitor cytotoxicity in HEK293 cells - 40 hour (AID 1224871); further: nearly all actives have a fitted effect of over 45% in size; further: potency means the concentration at half of the fitted maximal effect
Procedure, shortened: as §2

[13] = qHTS RealTime-Glo MT Cell Viability Assay in HEK293 cells - 16 hour (AID 1224872)
Procedure, shortened: as §1

[14] = qHTS RealTime-Glo MT Cell Viability Assay in HepG2 cells - 8 hour (AID 1224873); further: nearly all actives have a fitted effect of over 55% in size
Procedure, shortened: as §3

[15] = qHTS RealTime-Glo MT Cell Viability Assay in HEK293 cells - 40 hour (AID 1224874); conditions: RealTime-Glo luminescence; max response: active compounds read low; further: nearly all actives have a fitted effect of over 50% in size
Procedure, shortened: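 Measured as luminescence from the same continuously cultured HEK293 wells at successive time points (0, 8, 16, 24, 32, 40 h) after compound addition. Reagent present from seeding; dosing at 5 h; incubation 37 C.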

[16] = A CellTox Green Cytotoxicity Assay to monitor cytotoxicity in HEK293 cells - 24 hour (AID 1224875); further: nearly all actives have a fitted effect of over 45% in size; further: potency means the concentration at half of the fitted maximal effect
Procedure, shortened: as §2

[17] = qHTS assay to identify small molecule antagonists of the estrogen related receptor signaling pathway with the pleiotropic PPARgamma coactivator (PGC) from Tox21 10K library (AID 1224841; call rule not given here)
Procedure, shortened: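 In the PGC/ERR line, DMSO solutions of test chemicals are pin-delivered to 2,000 cells/well six hours after dispensing. Following eighteen hours' incubation, One-Glo reagent is added and luminescence recorded.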

[18] = qHTS assay to identify small molecule agonists of the estrogen related receptor signaling pathway with the pleiotropic PPARgamma coactivator (PGC) from Tox21 10K library (AID 1224842); further: nearly all actives have a fitted effect of over 15% in size
Procedure, shortened: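 Luminescence from One-Glo (30 min, room temperature) measured after PGC/ERR cells had 18 h at 37 C with pinned compound (23 nL in DMSO). Cells had been seeded at 2,000 per well and pre-incubated 6 h.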

[19] = qHTS assay to identify small molecule antagonists of the estrogen related receptor (ERR) signaling pathway from Tox21 library (AID 1224848); further: nearly all actives have a fitted effect of over 50% in size; further: potency means the concentration at half of the fitted maximal effect
Procedure, shortened: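 ERR cell line, 2,000 cells/well. 6 h settle, then compound (DMSO) added; 18 h at 37 C; ONE-Glo luminescence after 30 min RT.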

[20] = qHTS assay to identify small molecule agonists of the estrogen related receptor (ERR) signaling pathway from Tox21 library (AID 1224849; calls by dose curve; further: nearly all actives have a fitted effect of over 15% in size)
Procedure, shortened: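 Reporter cells (ERR, NTP source) treated with Tox21 10K compounds 18 h, 37 C. Readout: ONE-Glo luminescence, 30 min RT.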
On the % scale 0 is the no-effect control and ±100 the full control effect.

Nuclear receptor subfamily 1 group I member 3 (Homo sapiens), sequence (Q14994 whole entry, looked up): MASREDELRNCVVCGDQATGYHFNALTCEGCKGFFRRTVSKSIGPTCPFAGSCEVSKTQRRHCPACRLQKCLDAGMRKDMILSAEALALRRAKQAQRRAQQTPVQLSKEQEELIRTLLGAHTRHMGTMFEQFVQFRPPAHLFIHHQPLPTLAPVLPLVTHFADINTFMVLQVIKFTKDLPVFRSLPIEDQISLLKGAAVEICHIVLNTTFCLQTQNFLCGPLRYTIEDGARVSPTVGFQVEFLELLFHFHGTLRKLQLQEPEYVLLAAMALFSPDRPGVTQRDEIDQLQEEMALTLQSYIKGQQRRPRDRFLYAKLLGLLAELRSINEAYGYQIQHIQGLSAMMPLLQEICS
Thyrotropin receptor (Homo sapiens), sequence (P16473 whole entry, looked up): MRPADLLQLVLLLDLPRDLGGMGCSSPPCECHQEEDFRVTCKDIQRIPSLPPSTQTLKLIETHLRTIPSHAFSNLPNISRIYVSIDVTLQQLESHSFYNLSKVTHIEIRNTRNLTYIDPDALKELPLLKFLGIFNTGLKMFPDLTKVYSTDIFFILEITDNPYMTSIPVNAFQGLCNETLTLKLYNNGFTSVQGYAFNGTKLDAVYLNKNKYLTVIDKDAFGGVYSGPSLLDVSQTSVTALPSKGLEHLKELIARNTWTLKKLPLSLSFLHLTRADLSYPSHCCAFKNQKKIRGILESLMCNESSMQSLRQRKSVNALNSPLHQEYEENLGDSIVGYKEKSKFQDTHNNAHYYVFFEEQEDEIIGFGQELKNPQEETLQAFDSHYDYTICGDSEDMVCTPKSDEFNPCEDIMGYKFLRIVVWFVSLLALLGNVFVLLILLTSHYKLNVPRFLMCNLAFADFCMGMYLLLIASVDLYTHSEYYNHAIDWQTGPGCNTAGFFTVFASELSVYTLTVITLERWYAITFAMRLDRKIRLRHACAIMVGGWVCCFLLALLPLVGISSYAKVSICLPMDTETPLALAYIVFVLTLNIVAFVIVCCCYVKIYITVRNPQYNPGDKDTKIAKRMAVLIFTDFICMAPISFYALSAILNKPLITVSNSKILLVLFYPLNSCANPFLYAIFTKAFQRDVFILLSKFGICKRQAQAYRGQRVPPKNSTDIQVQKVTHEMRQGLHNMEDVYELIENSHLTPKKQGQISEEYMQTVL

O=C(O)C(=O)Nc1cccc(-c2nn[nH]n2)c1
inactive: Potency [1] | outcome [2] | outcome [3] | outcome [4] | outcome [5] | outcome [6] | Potency [7] | outcome [8] | Potency [9] | Potency [10] | outcome [11] | Potency [12] | Potency [13] | outcome [14] | max response [15] 0.908% | Potency [16]

NS(=O)(=O)c1cc2c(cc1Cl)NC(C(Cl)Cl)NS2(=O)=O (stereo not given)
inactive: Potency [1] | outcome [2] | outcome [3] | outcome [4] | outcome [5] | Potency [7] | outcome [8] | Potency [9] | Potency [10] | outcome [11] | Potency [12] | Potency [13] | max response [15] 2.25% | Potency [16]

O=C(/C=C/c1ccccc1)NCCO
inactive: Potency [1] | outcome [2] | outcome [3] | outcome [4] | outcome [5] | outcome [6] | outcome [8] | Potency [9] | outcome [11] | Potency [13] | max response [15] -3.72%
active: Potency [10] 9.52 µM | Potency [12] 7.56 µM | Potency [16] 6.01 µM

CC(C)(C)c1ccc(C=O)cc1
inactive: Potency [1] | outcome [2] | outcome [3] | outcome [4] | outcome [5] | outcome [6] | Potency [7] | outcome [8] | Potency [9] | outcome [11] | Potency [13] | outcome [14] | max response [15] 0.97% | Potency [16]

CCCCOC(=O)C(=O)OCCCC
inactive: Potency [1] | outcome [2] | Potency [17] | outcome [18] | outcome [4] | outcome [5] | outcome [6] | Potency [7] | Potency [19] | outcome [20] | outcome [8] | Potency [9] | Potency [10] | outcome [11] | Potency [12] | outcome [14] | max response [15] 0.934% | Potency [16]

CC(=O)OCC(=O)[C@@]1(O)[C@H](OC(C)=O)C[C@H]2[C@@H]3CCC4=CC(=O)C=C[C@]4(C)[C@@]3(F)[C@@H](O)C[C@@]21C
inactive: Potency [1] | outcome [2] | outcome [4] | outcome [5] | outcome [6] | outcome [8] | Potency [9] | Potency [10] | outcome [11] | Potency [12] | Potency [13] | max response [15] 3.94% | Potency [16]

O=S(=O)(O)SSS(=O)(=O)O
inactive: Potency [1] | outcome [2] | outcome [3] | outcome [4] | outcome [5] | outcome [6] | Potency [7] | outcome [8] | Potency [9] | Potency [10] | outcome [11] | Potency [12] | Potency [13] | outcome [14] | max response [15] 4.41% | Potency [16]

O=C1c2ccccc2-c2ccccc21
inactive: Potency [1] | outcome [2] | Potency [17] | outcome [18] | outcome [3] | outcome [4] | outcome [5] | outcome [6] | Potency [19] | outcome [20] | outcome [8] | Potency [10] | outcome [11] | Potency [12] | outcome [14] | max response [15] 1.19% | Potency [16]

CC(=O)OC(C)c1ccccc1 (stereo not given)
inactive: Potency [1] | outcome [2] | outcome [4] | outcome [5] | outcome [6] | Potency [7] | outcome [8] | Potency [9] | Potency [10] | outcome [11] | Potency [12] | Potency [13] | outcome [14] | max response [15] 0.769% | Potency [16]

CCOc1ccc(NC(=O)OC(C)C)cc1OCC
inactive: Potency [1] | outcome [2] | outcome [4] | outcome [5] | outcome [6] | Potency [7] | outcome [8] | Potency [10] | outcome [11] | Potency [12] | Potency [13] | outcome [14] | Potency [16]

C/C=C(\C)C(=O)OCC/C=C\CC
inactive: Potency [1] | outcome [2] | outcome [4] | outcome [5] | outcome [6] | Potency [7] | outcome [8] | Potency [9] | Potency [10] | outcome [11] | Potency [12] | Potency [13] | outcome [14] | max response [15] 2.25% | Potency [16]

C1=C\CC/C=C\CC/1
inactive: Potency [1] | outcome [2] | outcome [4] | outcome [5] | outcome [6] | Potency [7] | outcome [8] | Potency [9] | Potency [10] | outcome [11] | Potency [12] | Potency [13] | outcome [14] | max response [15] 16.6% | Potency [16]

CCCCC(CC)CNC(=O)CC(C)OC(=O)CCC(=O)O (stereo not given)
inactive: Potency [1] | outcome [2] | Potency [17] | outcome [4] | outcome [5] | outcome [6] | Potency [7] | Potency [19] | Potency [10] | outcome [11] | Potency [12] | Potency [13] | outcome [14] | max response [15] 3.69% | Potency [16]

Cc1cccc(C(=O)O)c1[N+](=O)[O-]
inactive: Potency [1] | outcome [2] | outcome [3] | outcome [4] | outcome [5] | outcome [6] | Potency [7] | Potency [9] | Potency [10] | outcome [11] | Potency [12] | Potency [13] | outcome [14] | max response [15] 0.185% | Potency [16]

CCOC(=O)CCCCCCCCC(=O)OCC
inactive: Potency [1] | outcome [2] | outcome [4] | outcome [5] | outcome [6] | Potency [7] | outcome [8] | Potency [10] | outcome [11] | Potency [12] | Potency [13] | max response [15] 5.25% | Potency [16]

Cc1cccc(NC(=S)N(C)C)c1
active: Potency [19] 48.6 µM
inactive: Potency [1] | outcome [2] | Potency [17] | outcome [18] | outcome [3] | outcome [4] | outcome [5] | outcome [6] | outcome [20] | outcome [8] | Potency [10] | outcome [11] | Potency [12] | Potency [13] | outcome [14] | Potency [16]

Reference: PubChem BioAssay (Tox21)
